From PubChem BioAssay come the findings set out here.

Active and inactive are the calls of the source.

In one experiment the target is Albumin (Bos taurus) (UniProt P02769). In words: compounds binding labelled BSA control protein – biochemical, small-molecule microarray, Alexa647 label, 635/667 nm fluorescence, artefact control for SMM control protein annotation, profiling panel (AID 1118).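 Further: score merges 667 nm emission intensity and signal-to-noise per printed compound spot.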 The following applies: BSA-A647 binding, fluorescence 635 nm, higher = more signal.
Experiment [1] in a line: probe aXIP binding to arrayed compounds – biochemical, NeuroSMM set, 635/667 nm fluorescence, primary screen (AID 1119).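 Further: probe is the protein aXip251-270 applied at 1 µg/mL to compound-printed slides; binding of probe to printed compounds measured as 667 nm fluorescence plus signal to noise.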 The following applies: small-molecule microarray, higher = more signal, called active from +8 up or from −8 down.
The nature of experiment [2]: probe aNOTCH3 binding on compound microarray – biochemical, small-molecule microarray, 635/667 nm fluorescence, primary screen (AID 1120).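 Further: probe is a biotin-tagged antibody raised against NOTCH3 rather than NOTCH3 protein; score merges spot fluorescence near 667 nm with spot signal to noise.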 The following applies: higher = more signal.
Experiment [3] can be described thus: probe aNOTCH2 binding on compound microarray – biochemical, small-molecule microarray, 635/667 nm fluorescence, primary screen (AID 1121).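 Further: score merges feature fluorescence read at 667 nm with its signal to noise.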 The following applies: higher = more signal.
Experiment [4] concerns the target Carbonic anhydrase 2 (Homo sapiens) (UniProt P00918). The experiment in a line: compounds binding carbonic anhydrase 2 – biochemical, small-molecule microarray, Alexa647-labelled CAII, profiling panel (AID 1122). The following applies: CAII-A647 binding fluorescence, higher = more signal.
A short description of experiment [5]: COS7 lysate on small-molecule microarray, probe aHis, 635 nm (AID 1123).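 Further: z-score combines 667nm fluorescence intensity with signal-to-noise per printed compound spot.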 The following applies: COS7 cell lysate, fluorescence, higher = more signal.
A short description of experiment [6]: probe aLAP1 signal on lysate-treated microarray – cell lysate, small-molecule microarray, COS7 lysate, primary screen (AID 1124).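 Further: lysate comes from COS7 cells expressing LAP1 and is applied at 0.3 µg/mL; score merges spot fluorescence near 667 nm with signal-to-noise over triplicate slides.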 The following applies: probe aLAP1, fluorescence, higher = more signal.
The test system of a further experiment is Sam68 (KHDRBS1). In words: compounds binding KHDRBS1 protein – biochemical, small-molecule microarray, 635 nm fluorescence, primary screen (AID 1125).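 Further: score merges 667 nm channel intensity with signal to noise over triplicate slides.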 The following applies: higher = more signal.
Experiment [7] deals with Chordin-like protein 2 (CHRDL2). The experiment in a line: compounds binding chordin-like 2 – biochemical, small-molecule microarray, 635 nm fluorescence, primary screen (AID 1126).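 Further: printed compound slides probed with Chrdl2 protein at 4 µg/mL for 1 h at 4 C; score merges 667 nm emission intensity with signal to noise over three replicate slides.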 The following applies: fluorescence 635 nm, higher = more signal.
The target of experiment [8] is Concanavalin-A (Canavalia ensiformis) (UniProt P02866). In words: compounds binding concanavalin A lectin – biochemical, small-molecule microarray, Alexa647 label, 635 nm, artefact control for SMM control protein annotation, primary screen (AID 1127).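 Further: z combines 667 nm emission intensity with signal-to-noise across three replicate slides.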 The following applies: ConA-A647 binding fluorescence, higher = more signal.
Concanavalin-A (Canavalia ensiformis), sequence (P02866 whole entry, looked up): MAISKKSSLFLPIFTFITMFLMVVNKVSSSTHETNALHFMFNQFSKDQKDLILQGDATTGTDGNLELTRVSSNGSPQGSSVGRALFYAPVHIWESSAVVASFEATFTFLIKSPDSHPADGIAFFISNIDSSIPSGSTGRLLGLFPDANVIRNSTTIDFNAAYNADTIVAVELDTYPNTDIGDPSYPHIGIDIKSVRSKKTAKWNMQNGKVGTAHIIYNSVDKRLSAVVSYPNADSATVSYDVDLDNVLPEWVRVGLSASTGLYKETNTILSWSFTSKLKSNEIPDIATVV

Albumin (Bos taurus), sequence (P02769 whole entry, looked up): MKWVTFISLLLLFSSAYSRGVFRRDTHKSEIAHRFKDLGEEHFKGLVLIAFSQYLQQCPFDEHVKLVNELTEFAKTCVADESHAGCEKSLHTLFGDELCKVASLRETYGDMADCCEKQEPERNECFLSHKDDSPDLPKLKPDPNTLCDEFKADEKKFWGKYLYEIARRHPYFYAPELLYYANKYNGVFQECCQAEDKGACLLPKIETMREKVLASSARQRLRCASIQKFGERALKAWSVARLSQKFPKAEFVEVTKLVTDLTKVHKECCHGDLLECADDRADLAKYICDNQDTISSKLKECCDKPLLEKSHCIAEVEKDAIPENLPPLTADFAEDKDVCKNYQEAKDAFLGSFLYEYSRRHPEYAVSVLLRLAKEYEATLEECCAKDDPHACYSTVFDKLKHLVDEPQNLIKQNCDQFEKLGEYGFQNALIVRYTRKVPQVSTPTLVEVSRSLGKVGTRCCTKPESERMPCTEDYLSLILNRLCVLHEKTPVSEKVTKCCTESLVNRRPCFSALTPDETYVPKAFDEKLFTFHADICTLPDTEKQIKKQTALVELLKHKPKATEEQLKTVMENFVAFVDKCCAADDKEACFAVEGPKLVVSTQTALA

As to `COc1ccc(COC(=O)NN=C2C[C@@H](O)[C@@H](O)[C@@H]3[C@@H]4C(=O)N(Cc5ccccc5)C(=O)[C@@H]4CC[C@H]23)cc1`, the composite z-score was 0.719 with Albumin (Bos taurus); 0.0418 in experiment [2]; -0.348 in experiment [3]; -0.17 in experiment [4]; 0.341 in experiment [5]; -0.173 in [6]. Also, the composite z-score with Sam68 (KHDRBS1) was 0.0827; in experiment [7] it was -0.709; in experiment [8], -0.266. Besides, the composite Z-score in [1] was -0.201 (inactive).
With `CO[C@H]1COC(=O)CC=C[C@H](C)COC(=O)[C@@H](C)NC(=O)CC=C[C@@H]1C`, the composite z-score is -0.854 with Albumin (Bos taurus); -0.179 in experiment [2]; -0.14 in [3]; -0.532 in [4]; -1.13 in experiment [5]; 0.487 in experiment [6]. The values for the composite z-score (in the experiment with Sam68 (KHDRBS1); in experiment [7]; in [8]) were 0.339, 1.56 and -0.582, respectively. For the same compound, the composite Z-score in experiment [1] is 0.842 (inactive).
On to `COc1ccc(COC(=O)NN=C2C[C@@H](O)[C@@H](O)[C@@H]3[C@@H]4C(=O)N(C5CCCCC5)C(=O)[C@@H]4CC[C@H]23)cc1`, for which the composite z-score with Albumin (Bos taurus) is 0.213; in experiment [2], -0.365; in experiment [3], -0.28; in [4] it was 0.262; in [5] it was -0.0294; in experiment [6], -0.222. In addition, the composite z-score in the experiment with Sam68 (KHDRBS1) was -0.331; in experiment [7], -0.275; in [8], -1.14. Moreover, in [1], the composite Z-score was 1.22 (inactive).
Consider `C#CCCCON=C1C[C@@H](O)[C@@H](O)[C@@H]2[C@@H]3C(=O)N(CCC(=O)OCC)C(=O)[C@@H]3CC[C@H]12`, for which the composite z-score is 0.356 with Albumin (Bos taurus); -0.042 in experiment [2]; -0.0837 in [3]; 0.222 in experiment [4]; 0.769 in experiment [5]; 0.613 in [6]. In addition, the values for the composite z-score (in the experiment on Sam68 (KHDRBS1); in [7]; in experiment [8]) were 1.32, 0.247 and 1.07, respectively. Moreover, the composite Z-score in experiment [1] was 0.269 (inactive).
Take `O=c1n(-c2ccccc2)c(=O)n2n1CC[C@@H]1C(=NOCc3ccccc3)[C@H]3O[C@H]3[C@@H](O)[C@@H]12`: the composite z-score with Albumin (Bos taurus) is -0.101; in [2] it was -0.179; in experiment [3], -0.189; in [4], 0.745; in [5], -0.539; in [6], -0.289. For the same compound, the composite z-score with Sam68 (KHDRBS1) is -0.712; in experiment [7] it was -0.0034; in [8], -0.073. Moreover, the composite Z-score in experiment [1] is 0.371 (inactive).
Take `COc1cccc([C@H]2Oc3ccc(OC)cc3C(=NO[C@H](C)c3cn([C@H](CO)Cc4ccccc4)nn3)[C@@H]2O)c1`: the composite z-score was -1.28 with Albumin (Bos taurus); -0.208 in experiment [2]; -0.187 in [3]; 0.406 in experiment [4]; 0.418 in [5]; 0.0672 in [6]. Also, the composite z-score with Sam68 (KHDRBS1) was -0.779; in [7], 0.08; in experiment [8], -2.12. For the same compound, the composite Z-score in [1] was -0.372 (inactive).
As for `CO[C@@H]1COC(=O)CC=C[C@H](C)[C@H](OC)COC(=O)[C@H](C)NC(=O)CC=C[C@H]1C`, the composite z-score with Albumin (Bos taurus) was -0.837; in experiment [2] it was -0.0043; in experiment [3], -0.118; in [4], -0.481; in [5] it was -0.448; in experiment [6] it was -0.134. Besides, the composite z-score was 0.786 in the experiment on Sam68 (KHDRBS1), 0.896 in experiment [7] and -1.76 in [8]. For the same compound, in [1], the composite Z-score was 1.11 (inactive).
In the case of `CC(C)=CCCC(C)=CCON=C1C[C@@H](O)[C@@H](O)[C@@H]2[C@@H]3C(=O)N(C[C@@H]4CCCO4)C(=O)[C@@H]3CC[C@H]12`, the composite z-score with Albumin (Bos taurus) is 0.816; in experiment [2], 0.121; in [3] it was -0.0651; in [4], 0.22; in [5], 0.401; in experiment [6], -0.592. The composite z-score is 1.3 in the experiment with Sam68 (KHDRBS1), 1.3 in [7] and 1.13 in [8]. Also, the composite Z-score in experiment [1] was 0.365 (inactive).
For the compound `CC(CCN1CCCCc2nc(C)c(C)cc21)=NOC[C@@H](C)[C@H](OCc1ccccc1)C(C)C`, the composite z-score with Albumin (Bos taurus) was -0.303; in [2], -0.427; in experiment [3], -0.298; in [4], -0.497; in experiment [5], -0.31; in [6] it was -0.899. For the same compound, the composite z-score in the experiment with Sam68 (KHDRBS1) was -0.758; in experiment [7], -1.78; in experiment [8] it was -1.88. Further, the composite Z-score in experiment [1] was -0.461 (inactive).
As to `CO[C@@H]1COC(=O)[C@@H](C)COC(=O)[C@@H](C)NC(=O)CC=C[C@@H]1C`, the composite z-score was -0.647 with Albumin (Bos taurus); -0.16 in experiment [2]; -0.208 in [3]; -0.425 in [4]; -0.566 in [5]; 0.262 in [6]. The figures for the composite z-score (with Sam68 (KHDRBS1); in [7]; in experiment [8]) were 0.0411, 1.6 and -0.988, respectively. For the same compound, the composite Z-score in [1] was -0.377 (inactive).
Turning to `CCOC(=O)[C@H](Cc1ccccc1)NC(=O)OC1CC(CCC2CC(CC)=NO2)OC2(CCCC(COC(=O)NCCC(C)C)O2)C1` (stereo not given in full), the composite z-score with Albumin (Bos taurus) was 0.459; in experiment [2], -0.133; in [3], -0.179; in [4], 0.312; in experiment [5] it was 0.86; in experiment [6], -0.342. For the same compound, the composite z-score was found to be 0.676 in the experiment with Sam68 (KHDRBS1), 0.139 in experiment [7] and 0.918 in experiment [8]. Also, the composite Z-score in [1] was 0.257 (inactive).
For `CCOC(=O)[C@H](CC(C)C)NC(=O)CCC1CC(OC(=O)NCCc2ccc(F)cc2)CC2(CCCC(COC(=O)NCCC(C)C)O2)O1` (stereo not given in full), the composite z-score with Albumin (Bos taurus) is 0.281; in experiment [2], 0.128; in [3] it was -0.177; in experiment [4] it was 0.269; in experiment [5], 0.596; in experiment [6], -0.14. Also, the composite z-score in the experiment on Sam68 (KHDRBS1) is -0.163; in [7], 0.301; in [8] it was 0.816. The composite Z-score in [1] was -0.375 (inactive).
